The supplement of paper PMC11732987, “Enantioselective OTUD7B fragment discovery through chemoproteomics screening and high-throughput optimisation” (Communications Chemistry, 2025)

Experiments:
Assay in all cases: log2 ratio of Biotin-Ahx-Ub-VS probe labelling (fragment/DMSO); higher = less target engagement (more negative = stronger competition), active = hit call of the paper (q ≤ 0.05, log2 ratio ≤ -1)
Conditions in all cases: compound concentration: 200 uM; treatment time: 3 h
USP42 = target: T1, USP42 (UniProt Q9H9J4)
T1 sequence (whole entry): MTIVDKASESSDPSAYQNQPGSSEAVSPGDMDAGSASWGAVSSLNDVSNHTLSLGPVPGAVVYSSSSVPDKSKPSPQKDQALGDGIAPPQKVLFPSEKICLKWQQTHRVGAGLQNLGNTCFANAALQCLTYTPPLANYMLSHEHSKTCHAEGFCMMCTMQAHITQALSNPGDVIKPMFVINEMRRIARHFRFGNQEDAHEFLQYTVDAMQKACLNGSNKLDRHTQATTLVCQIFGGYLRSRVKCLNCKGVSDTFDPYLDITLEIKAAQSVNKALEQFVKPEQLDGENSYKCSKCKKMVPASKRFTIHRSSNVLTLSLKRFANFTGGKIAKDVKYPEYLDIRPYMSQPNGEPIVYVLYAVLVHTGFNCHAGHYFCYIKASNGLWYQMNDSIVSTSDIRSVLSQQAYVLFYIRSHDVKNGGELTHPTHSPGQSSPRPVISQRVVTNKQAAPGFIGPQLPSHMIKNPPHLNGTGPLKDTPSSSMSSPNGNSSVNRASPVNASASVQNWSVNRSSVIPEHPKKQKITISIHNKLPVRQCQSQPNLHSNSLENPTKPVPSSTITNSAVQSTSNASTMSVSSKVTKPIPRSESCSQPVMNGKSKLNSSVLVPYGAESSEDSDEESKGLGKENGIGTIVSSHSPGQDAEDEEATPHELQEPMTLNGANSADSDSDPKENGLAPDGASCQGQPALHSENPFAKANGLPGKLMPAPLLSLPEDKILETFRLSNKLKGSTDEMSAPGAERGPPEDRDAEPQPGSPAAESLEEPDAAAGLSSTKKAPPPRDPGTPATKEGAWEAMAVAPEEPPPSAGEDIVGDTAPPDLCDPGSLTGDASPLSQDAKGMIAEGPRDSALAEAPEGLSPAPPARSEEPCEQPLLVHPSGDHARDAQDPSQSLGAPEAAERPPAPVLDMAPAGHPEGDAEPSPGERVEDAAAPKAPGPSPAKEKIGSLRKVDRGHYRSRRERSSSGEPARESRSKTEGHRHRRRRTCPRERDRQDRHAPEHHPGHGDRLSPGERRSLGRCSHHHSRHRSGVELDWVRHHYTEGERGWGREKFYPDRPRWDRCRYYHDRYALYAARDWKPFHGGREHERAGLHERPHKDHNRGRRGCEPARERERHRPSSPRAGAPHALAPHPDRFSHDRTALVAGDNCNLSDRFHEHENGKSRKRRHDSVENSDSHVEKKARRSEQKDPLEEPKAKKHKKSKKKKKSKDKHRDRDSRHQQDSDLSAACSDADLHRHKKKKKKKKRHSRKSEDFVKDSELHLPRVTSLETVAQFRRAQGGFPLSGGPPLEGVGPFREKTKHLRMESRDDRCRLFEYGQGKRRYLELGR
Outline: (§1)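 HEK293T lysate, 495 µg per sample in Tris/CHAPS/IGEPAL buffer with protease inhibitors, was treated in triplicate with fragment at 200 µM or vehicle for 3 h and then with Biotin-Ahx-Ub-VS at 0.5 µM final for 1 h. Labelled DUBs were NeutrAvidin-enriched, digested with LysC and trypsin, and run by diaPASEF LC-MS/MS. Spectronaut label-free quantities were global-median-normalised, and values are average log2 fragment/vehicle ratios by unpaired t-test on proteins with ≥2 unique peptides.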

USP46 = USP46 (UniProt P62068)
Outline: as §1

USP47 = target: T2, USP47 (UniProt Q96K76)
T2 sequence (whole entry): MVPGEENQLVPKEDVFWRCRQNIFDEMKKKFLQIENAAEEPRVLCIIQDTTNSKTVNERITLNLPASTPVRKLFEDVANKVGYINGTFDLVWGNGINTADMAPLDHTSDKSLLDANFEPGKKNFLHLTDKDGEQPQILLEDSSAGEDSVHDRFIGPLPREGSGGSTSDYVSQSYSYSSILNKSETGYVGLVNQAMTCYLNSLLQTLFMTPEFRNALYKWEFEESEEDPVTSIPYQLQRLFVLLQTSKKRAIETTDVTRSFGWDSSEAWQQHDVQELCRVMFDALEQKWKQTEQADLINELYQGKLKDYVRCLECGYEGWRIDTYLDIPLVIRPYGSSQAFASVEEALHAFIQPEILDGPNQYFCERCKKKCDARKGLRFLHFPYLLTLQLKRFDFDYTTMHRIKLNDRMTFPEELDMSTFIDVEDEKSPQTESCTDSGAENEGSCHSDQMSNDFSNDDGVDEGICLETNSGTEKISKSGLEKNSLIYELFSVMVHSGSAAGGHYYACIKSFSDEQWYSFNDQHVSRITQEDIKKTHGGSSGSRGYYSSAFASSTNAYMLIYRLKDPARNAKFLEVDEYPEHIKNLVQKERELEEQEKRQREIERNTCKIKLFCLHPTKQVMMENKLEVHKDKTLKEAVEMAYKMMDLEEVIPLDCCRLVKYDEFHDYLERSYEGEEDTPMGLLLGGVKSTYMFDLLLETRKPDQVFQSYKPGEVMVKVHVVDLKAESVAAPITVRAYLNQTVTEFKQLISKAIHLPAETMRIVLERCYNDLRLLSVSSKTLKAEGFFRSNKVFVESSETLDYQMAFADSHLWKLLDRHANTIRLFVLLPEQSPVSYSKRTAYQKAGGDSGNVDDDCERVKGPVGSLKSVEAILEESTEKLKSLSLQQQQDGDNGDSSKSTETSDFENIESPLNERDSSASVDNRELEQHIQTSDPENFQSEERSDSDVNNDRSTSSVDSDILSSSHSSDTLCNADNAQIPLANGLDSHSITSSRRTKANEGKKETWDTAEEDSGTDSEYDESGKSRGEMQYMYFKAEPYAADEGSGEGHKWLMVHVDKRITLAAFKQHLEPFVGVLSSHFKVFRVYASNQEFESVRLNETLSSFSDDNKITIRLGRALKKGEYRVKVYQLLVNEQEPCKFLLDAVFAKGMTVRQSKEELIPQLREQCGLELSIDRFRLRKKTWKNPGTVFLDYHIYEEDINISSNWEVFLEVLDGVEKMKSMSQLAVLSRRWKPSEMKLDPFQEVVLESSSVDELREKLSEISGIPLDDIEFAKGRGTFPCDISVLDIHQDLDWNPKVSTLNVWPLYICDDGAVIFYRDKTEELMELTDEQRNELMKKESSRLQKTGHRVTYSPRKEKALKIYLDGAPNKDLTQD
Outline: as §1

USP48 = target: T3, USP48 (UniProt Q86UV5)
T3 sequence (whole entry): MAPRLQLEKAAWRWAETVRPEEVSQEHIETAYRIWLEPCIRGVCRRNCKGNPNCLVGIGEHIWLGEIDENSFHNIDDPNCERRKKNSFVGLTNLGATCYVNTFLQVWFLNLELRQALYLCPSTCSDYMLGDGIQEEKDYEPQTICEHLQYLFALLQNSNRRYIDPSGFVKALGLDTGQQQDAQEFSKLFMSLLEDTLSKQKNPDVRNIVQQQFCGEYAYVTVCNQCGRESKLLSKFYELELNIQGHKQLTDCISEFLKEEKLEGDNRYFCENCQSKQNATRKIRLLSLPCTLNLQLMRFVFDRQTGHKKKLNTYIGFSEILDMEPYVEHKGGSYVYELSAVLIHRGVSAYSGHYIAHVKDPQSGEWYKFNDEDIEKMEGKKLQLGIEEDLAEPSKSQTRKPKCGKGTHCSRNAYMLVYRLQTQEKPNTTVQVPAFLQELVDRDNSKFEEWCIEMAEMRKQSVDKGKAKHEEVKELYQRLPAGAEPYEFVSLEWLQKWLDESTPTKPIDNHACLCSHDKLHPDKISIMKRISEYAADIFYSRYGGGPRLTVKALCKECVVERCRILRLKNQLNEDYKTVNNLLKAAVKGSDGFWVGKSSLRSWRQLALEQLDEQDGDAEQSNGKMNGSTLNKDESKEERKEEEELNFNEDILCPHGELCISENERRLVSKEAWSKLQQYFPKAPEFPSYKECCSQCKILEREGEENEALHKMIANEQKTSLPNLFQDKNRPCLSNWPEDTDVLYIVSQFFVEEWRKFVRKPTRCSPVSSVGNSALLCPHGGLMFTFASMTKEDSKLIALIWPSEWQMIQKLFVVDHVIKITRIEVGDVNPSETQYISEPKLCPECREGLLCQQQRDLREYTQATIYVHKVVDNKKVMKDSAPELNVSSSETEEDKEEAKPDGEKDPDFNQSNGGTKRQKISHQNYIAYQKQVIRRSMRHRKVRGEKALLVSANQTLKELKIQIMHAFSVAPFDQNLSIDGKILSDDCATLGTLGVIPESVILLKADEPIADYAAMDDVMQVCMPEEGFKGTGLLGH
Outline: as §1

USP5 = target: T4, USP5 (UniProt P45974)
T4 sequence (whole entry): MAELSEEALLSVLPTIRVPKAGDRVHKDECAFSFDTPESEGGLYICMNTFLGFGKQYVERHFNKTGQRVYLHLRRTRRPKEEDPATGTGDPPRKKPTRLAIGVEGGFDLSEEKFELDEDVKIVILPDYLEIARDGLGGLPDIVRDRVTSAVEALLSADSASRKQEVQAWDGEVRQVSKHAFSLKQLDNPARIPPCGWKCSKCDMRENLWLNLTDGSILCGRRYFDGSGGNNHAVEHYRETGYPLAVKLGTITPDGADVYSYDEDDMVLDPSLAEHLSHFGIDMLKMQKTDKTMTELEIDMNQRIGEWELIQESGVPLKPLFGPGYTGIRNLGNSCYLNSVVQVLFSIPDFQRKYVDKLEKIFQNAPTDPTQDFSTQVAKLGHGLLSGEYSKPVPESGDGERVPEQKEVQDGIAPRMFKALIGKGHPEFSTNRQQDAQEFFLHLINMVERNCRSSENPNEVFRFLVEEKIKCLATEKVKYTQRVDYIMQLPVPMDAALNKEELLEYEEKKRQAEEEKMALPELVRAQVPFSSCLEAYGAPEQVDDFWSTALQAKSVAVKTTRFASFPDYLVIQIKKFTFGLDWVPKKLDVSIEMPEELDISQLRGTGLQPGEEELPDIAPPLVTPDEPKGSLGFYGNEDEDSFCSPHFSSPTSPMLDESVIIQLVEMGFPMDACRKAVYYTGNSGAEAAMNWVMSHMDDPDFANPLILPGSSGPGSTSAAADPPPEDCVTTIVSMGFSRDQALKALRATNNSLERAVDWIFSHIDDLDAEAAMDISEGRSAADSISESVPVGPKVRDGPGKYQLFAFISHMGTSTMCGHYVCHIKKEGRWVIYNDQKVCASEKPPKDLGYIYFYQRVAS
Outline: as §1

USP54 = USP54 (UniProt Q70EL1)
Outline: as §1

USP7 = USP7 (UniProt Q93009)
Outline: as §1

USP8 = target: T5, USP8 (UniProt P40818)
T5 sequence (whole entry): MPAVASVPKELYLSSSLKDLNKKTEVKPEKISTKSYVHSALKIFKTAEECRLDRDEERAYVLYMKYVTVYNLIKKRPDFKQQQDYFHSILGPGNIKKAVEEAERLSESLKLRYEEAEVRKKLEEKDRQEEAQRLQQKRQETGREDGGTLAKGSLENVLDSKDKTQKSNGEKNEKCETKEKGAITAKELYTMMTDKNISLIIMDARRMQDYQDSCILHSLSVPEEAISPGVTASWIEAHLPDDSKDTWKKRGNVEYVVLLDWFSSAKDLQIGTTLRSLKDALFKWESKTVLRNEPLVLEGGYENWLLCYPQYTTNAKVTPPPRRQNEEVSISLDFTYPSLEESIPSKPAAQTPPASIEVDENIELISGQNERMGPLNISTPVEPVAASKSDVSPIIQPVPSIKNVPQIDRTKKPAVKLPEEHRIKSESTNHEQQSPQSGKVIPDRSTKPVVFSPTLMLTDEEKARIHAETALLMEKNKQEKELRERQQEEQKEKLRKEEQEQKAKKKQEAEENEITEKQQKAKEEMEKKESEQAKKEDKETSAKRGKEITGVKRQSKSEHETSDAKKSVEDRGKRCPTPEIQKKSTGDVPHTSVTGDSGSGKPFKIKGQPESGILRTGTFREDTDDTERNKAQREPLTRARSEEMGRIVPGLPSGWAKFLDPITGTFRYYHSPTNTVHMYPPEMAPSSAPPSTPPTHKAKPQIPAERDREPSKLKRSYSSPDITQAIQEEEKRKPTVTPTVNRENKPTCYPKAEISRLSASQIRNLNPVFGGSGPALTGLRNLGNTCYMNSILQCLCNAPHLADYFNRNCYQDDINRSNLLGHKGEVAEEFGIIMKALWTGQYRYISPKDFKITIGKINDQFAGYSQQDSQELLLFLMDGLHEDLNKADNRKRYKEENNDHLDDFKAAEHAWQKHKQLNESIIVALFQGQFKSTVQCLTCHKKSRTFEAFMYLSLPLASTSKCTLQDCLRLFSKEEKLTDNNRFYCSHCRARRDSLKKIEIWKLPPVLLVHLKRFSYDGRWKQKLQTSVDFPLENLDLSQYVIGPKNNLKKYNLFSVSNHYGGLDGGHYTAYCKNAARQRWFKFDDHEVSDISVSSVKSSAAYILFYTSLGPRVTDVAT
Outline: as §1

USP9X = USP9X (UniProt Q93008)
Outline: as §1

UniProt O00487 = target: UniProt O00487
Outline: as §1

Measured: log2 ratio of Biotin-Ahx-Ub-VS probe labelling

Sequence of USP9X (Q93008 whole entry): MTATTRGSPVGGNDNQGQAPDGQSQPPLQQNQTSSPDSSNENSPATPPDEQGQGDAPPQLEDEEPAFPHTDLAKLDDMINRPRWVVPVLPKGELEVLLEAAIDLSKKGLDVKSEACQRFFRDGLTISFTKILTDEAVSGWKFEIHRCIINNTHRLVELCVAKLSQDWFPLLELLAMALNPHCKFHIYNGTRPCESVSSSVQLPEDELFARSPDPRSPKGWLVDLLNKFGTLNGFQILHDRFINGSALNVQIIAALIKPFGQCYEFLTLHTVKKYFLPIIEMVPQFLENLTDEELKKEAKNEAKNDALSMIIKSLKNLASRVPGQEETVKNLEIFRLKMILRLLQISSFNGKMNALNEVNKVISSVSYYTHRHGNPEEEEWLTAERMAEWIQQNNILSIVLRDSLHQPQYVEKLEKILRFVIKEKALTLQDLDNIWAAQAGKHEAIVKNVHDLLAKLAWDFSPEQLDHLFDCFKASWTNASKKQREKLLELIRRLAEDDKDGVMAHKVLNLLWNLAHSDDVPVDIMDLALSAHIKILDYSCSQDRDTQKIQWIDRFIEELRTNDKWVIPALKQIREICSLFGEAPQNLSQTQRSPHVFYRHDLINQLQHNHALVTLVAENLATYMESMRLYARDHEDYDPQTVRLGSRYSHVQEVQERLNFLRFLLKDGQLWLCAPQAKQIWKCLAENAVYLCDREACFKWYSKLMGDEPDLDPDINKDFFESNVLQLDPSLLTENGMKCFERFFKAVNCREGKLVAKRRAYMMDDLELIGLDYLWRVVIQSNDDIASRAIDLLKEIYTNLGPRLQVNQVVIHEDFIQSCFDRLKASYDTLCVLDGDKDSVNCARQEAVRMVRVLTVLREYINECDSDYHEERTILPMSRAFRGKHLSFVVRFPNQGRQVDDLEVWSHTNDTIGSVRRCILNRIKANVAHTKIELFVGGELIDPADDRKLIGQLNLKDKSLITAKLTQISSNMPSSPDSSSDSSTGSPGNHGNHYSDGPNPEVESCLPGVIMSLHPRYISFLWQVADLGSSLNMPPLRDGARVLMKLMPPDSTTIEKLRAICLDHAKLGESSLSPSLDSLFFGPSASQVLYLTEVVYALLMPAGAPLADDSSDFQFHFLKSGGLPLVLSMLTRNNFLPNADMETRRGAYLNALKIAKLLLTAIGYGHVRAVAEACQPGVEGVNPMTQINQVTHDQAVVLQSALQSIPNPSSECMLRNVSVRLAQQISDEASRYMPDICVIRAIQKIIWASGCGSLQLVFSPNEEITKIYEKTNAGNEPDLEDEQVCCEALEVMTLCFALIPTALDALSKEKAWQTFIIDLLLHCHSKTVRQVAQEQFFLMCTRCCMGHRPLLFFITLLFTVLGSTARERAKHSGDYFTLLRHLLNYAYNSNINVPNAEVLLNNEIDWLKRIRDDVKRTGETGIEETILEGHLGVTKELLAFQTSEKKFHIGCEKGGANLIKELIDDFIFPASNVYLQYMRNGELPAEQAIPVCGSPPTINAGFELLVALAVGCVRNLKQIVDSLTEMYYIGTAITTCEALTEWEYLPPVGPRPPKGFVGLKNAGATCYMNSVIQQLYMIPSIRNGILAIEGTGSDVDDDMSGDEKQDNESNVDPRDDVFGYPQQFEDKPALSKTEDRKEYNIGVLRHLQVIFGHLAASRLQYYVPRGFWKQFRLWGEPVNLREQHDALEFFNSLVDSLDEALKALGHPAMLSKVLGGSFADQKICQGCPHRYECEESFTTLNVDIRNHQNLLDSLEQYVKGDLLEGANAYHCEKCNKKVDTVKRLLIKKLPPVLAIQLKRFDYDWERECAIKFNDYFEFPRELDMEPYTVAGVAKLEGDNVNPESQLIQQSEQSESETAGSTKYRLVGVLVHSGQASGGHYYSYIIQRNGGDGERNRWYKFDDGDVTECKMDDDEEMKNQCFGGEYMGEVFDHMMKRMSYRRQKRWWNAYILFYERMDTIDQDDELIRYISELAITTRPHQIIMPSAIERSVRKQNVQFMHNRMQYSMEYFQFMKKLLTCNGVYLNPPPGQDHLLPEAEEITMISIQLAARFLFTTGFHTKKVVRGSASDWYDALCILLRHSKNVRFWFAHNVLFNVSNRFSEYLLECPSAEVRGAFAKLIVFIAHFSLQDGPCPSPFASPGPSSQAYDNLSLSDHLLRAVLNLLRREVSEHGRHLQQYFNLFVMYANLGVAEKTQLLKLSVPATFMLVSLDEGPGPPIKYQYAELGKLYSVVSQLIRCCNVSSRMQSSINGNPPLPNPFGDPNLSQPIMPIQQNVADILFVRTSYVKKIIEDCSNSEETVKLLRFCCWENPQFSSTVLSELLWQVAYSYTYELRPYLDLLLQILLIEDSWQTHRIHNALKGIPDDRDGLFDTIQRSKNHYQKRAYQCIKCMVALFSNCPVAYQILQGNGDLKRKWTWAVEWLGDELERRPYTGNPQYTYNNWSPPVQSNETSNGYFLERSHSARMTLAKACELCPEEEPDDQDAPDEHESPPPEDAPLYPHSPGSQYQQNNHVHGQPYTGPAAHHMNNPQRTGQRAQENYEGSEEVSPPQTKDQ
Sequence of USP7 (Q93009 whole entry, looked up): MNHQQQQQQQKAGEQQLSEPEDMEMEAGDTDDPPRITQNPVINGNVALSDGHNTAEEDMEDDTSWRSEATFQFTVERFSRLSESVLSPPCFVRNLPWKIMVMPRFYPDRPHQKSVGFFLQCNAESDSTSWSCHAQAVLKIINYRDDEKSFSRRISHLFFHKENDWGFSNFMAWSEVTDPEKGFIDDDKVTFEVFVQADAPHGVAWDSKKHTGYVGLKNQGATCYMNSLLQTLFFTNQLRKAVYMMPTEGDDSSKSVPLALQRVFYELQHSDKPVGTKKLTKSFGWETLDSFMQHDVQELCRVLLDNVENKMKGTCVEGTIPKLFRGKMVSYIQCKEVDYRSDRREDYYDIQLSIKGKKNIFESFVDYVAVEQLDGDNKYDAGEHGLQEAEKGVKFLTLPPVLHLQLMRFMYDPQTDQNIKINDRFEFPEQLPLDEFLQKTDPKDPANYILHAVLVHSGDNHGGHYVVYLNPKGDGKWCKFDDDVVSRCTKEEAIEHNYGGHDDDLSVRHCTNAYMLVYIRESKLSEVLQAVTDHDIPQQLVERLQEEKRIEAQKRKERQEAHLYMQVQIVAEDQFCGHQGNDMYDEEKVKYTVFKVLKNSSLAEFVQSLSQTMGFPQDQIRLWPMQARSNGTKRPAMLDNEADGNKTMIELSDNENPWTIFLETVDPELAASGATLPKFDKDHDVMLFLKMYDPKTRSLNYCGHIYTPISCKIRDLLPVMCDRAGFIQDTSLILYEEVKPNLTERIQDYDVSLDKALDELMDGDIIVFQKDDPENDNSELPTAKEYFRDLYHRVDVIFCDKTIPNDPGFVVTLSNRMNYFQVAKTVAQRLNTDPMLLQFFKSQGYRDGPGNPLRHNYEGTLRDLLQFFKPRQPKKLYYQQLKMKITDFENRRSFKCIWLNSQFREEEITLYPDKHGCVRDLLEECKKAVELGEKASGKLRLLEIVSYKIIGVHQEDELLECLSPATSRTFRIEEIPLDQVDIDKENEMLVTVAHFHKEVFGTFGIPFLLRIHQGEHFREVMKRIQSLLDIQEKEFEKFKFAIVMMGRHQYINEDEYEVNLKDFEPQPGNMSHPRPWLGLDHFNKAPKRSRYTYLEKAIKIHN
Sequence of UniProt O00487 (O00487 whole entry): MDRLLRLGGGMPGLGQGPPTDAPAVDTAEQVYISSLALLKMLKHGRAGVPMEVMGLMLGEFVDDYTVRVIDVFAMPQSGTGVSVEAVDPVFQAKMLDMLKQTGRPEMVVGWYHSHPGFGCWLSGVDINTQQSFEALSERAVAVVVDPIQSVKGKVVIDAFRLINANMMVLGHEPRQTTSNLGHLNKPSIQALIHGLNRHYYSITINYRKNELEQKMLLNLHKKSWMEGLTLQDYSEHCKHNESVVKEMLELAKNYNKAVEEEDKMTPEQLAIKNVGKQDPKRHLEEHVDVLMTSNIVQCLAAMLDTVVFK
Sequence of USP46 (P62068 whole entry): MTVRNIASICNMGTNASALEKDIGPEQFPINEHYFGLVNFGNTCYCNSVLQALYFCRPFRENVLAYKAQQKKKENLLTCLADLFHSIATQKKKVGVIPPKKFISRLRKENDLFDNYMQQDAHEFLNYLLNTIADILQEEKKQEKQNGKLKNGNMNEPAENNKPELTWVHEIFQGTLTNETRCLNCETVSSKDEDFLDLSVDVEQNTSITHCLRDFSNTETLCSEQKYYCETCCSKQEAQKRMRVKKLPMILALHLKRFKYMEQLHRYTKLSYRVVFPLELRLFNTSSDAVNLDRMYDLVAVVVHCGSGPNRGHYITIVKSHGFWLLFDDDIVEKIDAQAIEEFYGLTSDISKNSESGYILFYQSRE

CC(=O)Nc1ccc(NC(=O)CCl)cc1
inactive: USP42 0.329 | USP46 -0.0429 | USP47 -0.31 | USP48 -0.256 | USP5 -0.0185 | USP54 0.408 | USP7 -0.267 | USP8 -0.236 | USP9X -0.118 | UniProt O00487 -0.167
